Experimental data reported in the supplement of paper PMC12350171.
Structures can show the parent of a compound that is named as a salt.

What was measured:
Details in all cases: 20 µM
[1] = test system: Salmonella enterica typhimurium; assay: growth AUC normalised to DMSO control (fraction of control); higher = less growth inhibition, active = hit call of the paper
Procedure, shortened: (§1)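 Pathogens were passaged twice under anaerobic conditions, then inoculated into pre-reduced mGAM plates at a starting OD578 of 0.01, with compound at 20 μM and 1% DMSO, and sealed with breathable membranes. For Haemophilus parainfluenzae, the medium was supplemented with hemin and NAD. OD578 was read every hour for 24 h in three biological replicates. Growth-curve AUC was calculated by the trapezoidal rule up to the exponential-to-stationary transition and normalised to DMSO controls on the same plate.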

Shigella flexneri = assay: as above
Procedure, shortened: as §1

Vibrio cholerae = assay: as above
Procedure, shortened: as §1

[2] = test system: Yersinia pseudotuberculosis; assay: as above
Procedure, shortened: as §1

P. vulgatus RND KO = assay: growth AUC normalised to DMSO control (median) (fraction of control); higher = less growth inhibition, active = hit call of the paper
Procedure, shortened: (§2)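 In 96-well plates of mGAM seeded at OD578 0.01, strains that had been passaged twice overnight without oxygen were exposed to approved-drug library compounds at 20 μM with 1% DMSO. Hourly OD578 readings were taken for 24 h in an anaerobic incubator. The trapezoidal-rule area under the curve, with curves truncated at entry into stationary phase, was expressed relative to same-plate vehicle wells as the median of three biological replicates.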

P. vulgatus WT = assay: as above
Procedure, shortened: as §2

[3] = test system: S. enterica typhimurium WT; assay: as above
Procedure, shortened: as §2

[4] = test system: S. enterica typhimurium tolC KO; assay: as above
Procedure, shortened: as §2

Measured: growth AUC normalised to DMSO control
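Throughout, for growth AUC normalised to DMSO control (median): active when median AUC fell below 0.1.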

O=S(=O)(O)CCS [Coenzyme M]
inactive: [1] 1 | Shigella flexneri 1.02 | Vibrio cholerae 1.01 | [2] 0.997 | P. vulgatus RND KO 1.01 | P. vulgatus WT 1.01 | [3] 1.01 | [4] 1

C[C@@H]1C[C@H]2[C@@H]3C[C@H](F)C4=CC(=O)C=C[C@]4(C)[C@@]3(F)[C@@H](O)C[C@]2(C)[C@@]1(O)C(=O)CO [Flumethasone]
inactive: [1] 0.995 | Shigella flexneri 0.994 | Vibrio cholerae 0.997 | [2] 0.993 | P. vulgatus RND KO 1.01 | P. vulgatus WT 1.02 | [3] 0.997 | [4] 1.01

CCCCCCCN(CC)CCCC(O)c1ccc(NS(C)(=O)=O)cc1 (stereo not given) [Ibutilide fumarate]
inactive: [1] 0.991 | Shigella flexneri 0.961 | Vibrio cholerae 0.964 | [2] 0.989 | P. vulgatus RND KO 1.01 | P. vulgatus WT 0.991 | [3] 0.996 | [4] 1.01

CCOC(=O)C(C)(C)Oc1ccc(Cl)cc1 [Clofibrate]
inactive: [1] 1.03 | Shigella flexneri 1.01 | Vibrio cholerae 1.03 | [2] 1.02 | P. vulgatus RND KO 1.03 | P. vulgatus WT 1.04 | [3] 1 | [4] 0.991

Nc1ccn([C@H]2CC[C@@H](CO)O2)c(=O)n1 [Zalcitabine]
inactive: [1] 1.02 | Shigella flexneri 1.02 | Vibrio cholerae 1.06 | [2] 1.04 | P. vulgatus RND KO 1.04 | P. vulgatus WT 1.06 | [3] 1 | [4] 1.01

CCN(CC)CCc1nc(-c2ccccc2)no1 [Oxolamine citrate salt]
inactive: [1] 0.99 | Shigella flexneri 1.01 | Vibrio cholerae 1.04 | [2] 1.03 | P. vulgatus RND KO 0.97 | P. vulgatus WT 0.98 | [3] 1.01 | [4] 1.01

Clc1ccc(COC(Cn2ccnc2)c2ccc(Cl)cc2Cl)c(Cl)c1 (stereo not given) [Miconazole]
inactive: [1] 0.997 | Shigella flexneri 1.01 | Vibrio cholerae 0.995 | [2] 1.03 | P. vulgatus RND KO 0.938 | P. vulgatus WT 0.927 | [3] 0.993 | [4] 0.98

CC(C)(Sc1cc(C(C)(C)C)c(O)c(C(C)(C)C)c1)Sc1cc(C(C)(C)C)c(O)c(C(C)(C)C)c1 [Probucol]
inactive: [1] 0.996 | Shigella flexneri 1.02 | Vibrio cholerae 0.998 | [2] 0.985 | P. vulgatus RND KO 1 | P. vulgatus WT 0.997 | [3] 1.01 | [4] 1

CC(=O)/N=c1/sc(S(N)(=O)=O)nn1C [Methazolamide]
inactive: [1] 0.99 | Shigella flexneri 1.04 | Vibrio cholerae 1.05 | [2] 0.979 | P. vulgatus RND KO 1.07 | P. vulgatus WT 1.06 | [3] 1.01 | [4] 1.02

CCCCC1C(=O)N(c2ccccc2)N(c2ccc(O)cc2)C1=O (stereo not given) [Oxyphenbutazone]
inactive: [1] 0.996 | Shigella flexneri 1.04 | Vibrio cholerae 1.03 | [2] 1 | P. vulgatus RND KO 1.03 | P. vulgatus WT 1.06 | [3] 1.01 | [4] 1.01

Cc1nc2n(c(=O)c1CCN1CCC(c3noc4cc(F)ccc34)CC1)CCCC2 [Risperidone]
inactive: [1] 1 | Shigella flexneri 0.997 | Vibrio cholerae 0.995 | [2] 1 | P. vulgatus RND KO 1.03 | P. vulgatus WT 1.03 | [3] 0.997 | [4] 0.993

NCCCC[C@H](N[C@@H](CCc1ccccc1)C(=O)O)C(=O)N1CCC[C@H]1C(=O)O [Lisinopril]
inactive: [1] 1.01 | Shigella flexneri 1.02 | Vibrio cholerae 1.04 | [2] 1.01 | P. vulgatus RND KO 1.05 | P. vulgatus WT 1.04 | [3] 1.01 | [4] 0.997

OCCN(CCO)c1nc(N2CCCCC2)c2nc(N(CCO)CCO)nc(N3CCCCC3)c2n1 [Dipyridamole]
inactive: [1] 1.01 | Shigella flexneri 1.01 | Vibrio cholerae 1.01 | [2] 1 | P. vulgatus RND KO 1 | P. vulgatus WT 0.997 | [3] 1.02 | [4] 0.956

CN(C)CCN(Cc1ccccc1)c1ccccn1 [Tripelennamine hydrochloride]
inactive: [1] 1 | Shigella flexneri 0.993 | Vibrio cholerae 1.01 | [2] 0.973 | P. vulgatus RND KO 0.982 | P. vulgatus WT 0.985 | [3] 0.965 | [4] 1

O=C1CC2(CCCC2)CC(=O)N1CCCCN1CCN(c2ncccn2)CC1 [Buspirone hydrochloride]
inactive: [1] 1.01 | Shigella flexneri 1.08 | Vibrio cholerae 1.04 | [2] 1 | P. vulgatus RND KO 1.12 | P. vulgatus WT 1.11 | [3] 0.986 | [4] 0.979
